# Most compounds without a hit are left out; they make up all but 0.56% or so of the library.
# LDHA block: inhibitors of human lactate dehydrogenase A. purified LDHA, NADH/diaphorase-resazurin fluorescence; active compounds read low. activity change, % (values are at about 110 or 230 µM). actives 0.15% (n = 480,000); in the data active = activity change below about -30%; inconclusive = mostly about -25% to -30%;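 note: plate controls were DMSO wells for no effect and wells without enzyme for full effect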
#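 Human LDH5 at 2 nM final in Tris HCl pH 7.4 with 0.06 mM NADH and 0.2 mM pyruvate, reacted 5 minutes at room temperature. Remaining NADH coupled via diaphorase/resazurin; resorufin fluorescence read at 0 and 20 minutes, normalized to enzyme-free and DMSO wells.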
# USP1 inh: USP1/UAF1 (human) deubiquitinase inhibition | O94782 | recombinant USP1/UAF1, Ub-Rhodamine cleavage fluorescence | Potency, µM (highest dose often 57.1 µM), inactives show at the highest dose activity change, negative = inhibition, actives largely listed as inhibitors | actives 0.23% (n = 390,000); note: potency is the fitted concentration of half-maximal effect; % is set by controls: 0 for no effect and ±100 for the full control effect; nearly all actives have a fitted effect of over 60% in size
#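 1 nM enzyme complex + cpd, 15 min RT; start with Ub-Rho 150nM final; kinetic fluorescence ex 480/em 540, 6 reads q60 s. Buffer 50mM HEPES pH 7.8, 0.5mM EDTA, 0.1 mg/ml BSA, 1mM TCEP, 0.01% Tween-20.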
# EPAC2 ag: activates human EPAC2 exchange factor; Q8WZA2; EPAC2 activation, biochemical qHTS; response scale: 100% = 6.5 mM cAMP response; Potency, µM (titrated, usually from 154 µM), for the others: at the highest dose activation, usual class: activators; actives 0.079% (n = 360,000); note: potency is the fitted concentration of half-maximal effect; nearly all actives have a fitted effect of over 50% in size
#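 Guanine nucleotide exchange by EPAC2 is measured as reduced fluorescence of BODIPY-GDP once it is released from 250 nM Rap1B. Plates are read kinetically for 30 min at room temperature; results are scaled to 6.5 mM cAMP.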
# EPAC1 ag: agonists of human EPAC1; EPAC1 agonist qHTS, biochemical assay; response scale: 100% = response to 6.5 mM cAMP; Potency, µM (highest dose often 154 µM), without a hit: at the top dose activation, hits mostly activators; actives 0.073% (n = 360,000); note: potency is the fitted concentration of half-maximal effect; nearly all actives have a fitted effect of over 60% in size
# Target sequence (O95398 whole entry, looked up): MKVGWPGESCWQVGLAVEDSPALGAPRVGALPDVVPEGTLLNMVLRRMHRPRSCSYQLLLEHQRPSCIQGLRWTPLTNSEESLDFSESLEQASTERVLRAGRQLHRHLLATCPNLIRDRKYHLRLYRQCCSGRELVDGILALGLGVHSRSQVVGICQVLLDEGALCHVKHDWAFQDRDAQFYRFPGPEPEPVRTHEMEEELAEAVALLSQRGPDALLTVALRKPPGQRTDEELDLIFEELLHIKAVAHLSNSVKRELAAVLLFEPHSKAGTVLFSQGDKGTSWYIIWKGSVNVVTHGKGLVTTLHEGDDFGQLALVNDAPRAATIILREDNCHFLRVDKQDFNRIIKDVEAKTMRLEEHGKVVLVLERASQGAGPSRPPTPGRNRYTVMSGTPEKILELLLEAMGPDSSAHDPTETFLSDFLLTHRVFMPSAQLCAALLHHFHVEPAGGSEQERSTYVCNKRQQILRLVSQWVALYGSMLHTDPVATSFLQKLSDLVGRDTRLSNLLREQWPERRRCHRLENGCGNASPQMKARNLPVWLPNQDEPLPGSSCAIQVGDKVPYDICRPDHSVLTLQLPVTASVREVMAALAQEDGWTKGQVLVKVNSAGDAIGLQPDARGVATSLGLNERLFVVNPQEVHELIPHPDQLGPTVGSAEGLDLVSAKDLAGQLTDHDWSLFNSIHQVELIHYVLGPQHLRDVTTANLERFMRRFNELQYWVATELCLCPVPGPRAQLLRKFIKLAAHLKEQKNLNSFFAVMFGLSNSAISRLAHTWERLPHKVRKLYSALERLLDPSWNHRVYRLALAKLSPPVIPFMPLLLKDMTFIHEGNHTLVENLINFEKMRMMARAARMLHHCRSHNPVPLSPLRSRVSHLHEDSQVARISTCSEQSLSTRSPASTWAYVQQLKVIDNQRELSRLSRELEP
#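 Multi-concentration qHTS readout: loss of Rap1B-bound BODIPY-GDP fluorescence driven by 100 nM EPAC1 with excess GDP (50 uM), monitored kinetically at room temperature; agonist response expressed relative to 6.5 mM cAMP.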
# EPAC1 antagonist: blocks human EPAC1 exchange factor. Potency, µM (titrated, usually from 115 µM), without a hit: top-dose activity change, negative = inhibition, hits mostly inhibitors. AID 720709. O95398. EPAC1 GEF assay, Rap1b-BODIPY-GDP exchange fluorescence. actives 0.14% (n = 360,000);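 note: potency is the fitted concentration of half-maximal effect; plate controls were vehicle for no effect and positive control for full effect; nearly all actives have a fitted effect of over 50% in size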
# EPAC2 antag: antagonists of human EPAC2 | AID 720708 | EPAC2 GEF exchange of Rap1B-BODIPY-GDP, fluorescence | Potency, µM (doses to about 114 µM), inactives show at the top dose activity, negative = inhibition, most hits filed as inhibitors | Q8WZA2 | actives 0.18% (n = 360,000); note: potency is the fitted concentration of half-maximal effect; % is set by controls: 0 for no effect and ±100 for the full control effect; nearly all actives have a fitted effect of over 45% in size
# Numbers without * were called inactive; i = inactive; ? = inconclusive; . = no result given; [ ] = another dose, or the depositor's remark. Unless noted, calls come from the whole dose curve; as a rule, active = well fitted curve in the direction sought with a large enough effect; inconclusive = small, poorly fitted or top-dose-only effect, or another doubt; inactive = no such curve, though single readings can be large; an effect the other way counts as inactive or inconclusive.
SMILES,LDHA block,USP1 inh,EPAC2 ag,EPAC1 ag,EPAC1 antagonist,EPAC2 antag
O=C1/C(=C\c2cccs2)Sc2ccc3ccccc3c21,-11.4,31.6µM*,0.9%,10.5%,6.6%,-7.5%
O=C(Cc1ccc(Oc2ccccc2)cc1)NO,-7.0,.,.,.,.,.
N#Cc1nc(COc2ccc(Cl)cc2)oc1NCc1ccncc1,1.9,.,.,.,.,.
COc1cc(/C=N/NC(=O)CNc2cccc(C(F)(F)F)c2)ccc1OC(=O)c1ccccc1F,-32.2*,.,.,.,.,.
Cn1ccnc1C(O)c1ccccc1 (stereo unspecified),2.0,-0.9%,12.7%,7.1%,-4.9%,10.5%
CCOC(=O)/C(=C\C=C1/Sc2cc(OCC)c(OCC)cc2N1CC)C(C)=O,0.0,25.1µM*,1.6%,?,9.3%,23.5%
CN1OC[C@@H]2CN(C(=O)c3ccco3)[C@H](c3ccc(-c4ccc(C#N)cc4)cc3)C[C@@H]21,-17.0,-1.1%,3.6%,-8.2%,?,4.7%
O=C(O)CCC(=O)Nc1ccc2c(C(C(=O)O)N3CCN(c4cccc(Cl)c4)CC3)c[nH]c2c1 (stereo unspecified),6.9,.,.,.,.,.
Cc1ccc(NS(=O)(=O)c2cc3c(cc2C)OCC(=O)N3)cc1C,-6.9,.,.,.,.,.
COc1ccc2oc(C(=O)Nc3ccc(N4CCOCC4)cc3)c(C)c2c1,1.9,-10.8%,-2.3%,63.1µM*,?,9.5%
N=C1/C(=C/c2cccs2)C(=O)N=C2SN=C(SCc3ccccc3)N12,-17.9,-9.4%,-1.9%,5.4%,79.4µM*,0.4%[57.1 µM]
O=C1C(=Cc2cccs2)C(=O)c2ccccc21,-3.9,-2.6%,11.8%,-4.4%,-7.0%,-1.6%
O=c1c2ccccc2c(-c2ccc(Cl)cc2)nn1-c1cc(N2CCOCC2)ccc1[N+](=O)[O-],-4.8,.,.,.,.,.
CCc1ccc2c(c1)NC(=O)C2(C)Cc1ccc(F)cc1 (stereo unspecified),3.7,.,-4.2%,-17.1%,-8.0%,44.7µM*
Cc1ccc(S(=O)(=O)N2[C@@H](c3ccc(Cl)cc3)C(C(=O)O)=CC[C@H]2c2cccc(Cl)c2)cc1,-6.0,-23.8%,4.9%,0.3%,-12.1%,?
CC(C)CSC1=NSC2=NC(=O)/C(=C\c3cccs3)C(=N)N12,0.2,-11.4%,2.2%,-9.5%,-4.0%,-8.0%
C(=Cc1c[nH]c2ccccc12)c1nccc2ccccc12,14.0,?,19.1%,-0.8%,2.3%,10.3%
CC1CCc2c(sc(NC(=O)c3ccco3)c2C(=O)O)C1 (stereo unspecified),-40.6*,-4.2%,-0.2%,1.1%,-2.4%,-5.4%
CC1CC(C)CN(S(=O)(=O)c2ccc3c(c2)CCN3C(=O)CCC(=O)O)C1 (stereo unspecified),-0.2,-5.5%,2.4%,-7.1%,-5.2%,-18.2%
CCN(CC(=O)Nc1c(C#N)c(C)c(C)n1Cc1ccco1)CC(=O)NC(C)(C)C,-3.6,.,.,.,.,.
CCOC(=O)/C(=C/C=C(\C1=CCCCC1)N(CC)CC)C(C)=O,-0.3,.,.,.,.,.
O=C1CSC(=S)N1/N=C/c1cc(Br)c(O)c(Br)c1,-19.4,17.8µM*,9.3%,22.5%,-20.5%,-26.5%
COc1cc(C(=O)Nc2ccccc2-c2nnn(CC(N)=O)n2)cc(OC)c1OC,0.5,3.4%,-3.2%,-1.9%,5.8%,-0.4%
Nc1ccc(-c2c3ccc(=O)cc-3oc3cc(O)ccc23)cc1C(=O)O,1.7,22.4µM*,100µM*,100µM*,i,i
Oc1c(Cl)cc(Cl)cc1C=Nc1ccc(F)c(Cl)c1,2.0,.,.,.,.,.
SMILES,LDHA block,USP1 inh,EPAC2 ag,EPAC1 ag,EPAC1 antagonist,EPAC2 antag
CCOc1cc(CNc2ccc(N3CCCC3)cc2)cc(Cl)c1OC,18.1,28.2µM*,-0.1%,-12.6%,5.1%,-0.2%
Cc1[nH]n(-c2ccc(F)cc2)c(=O)c1CCC(=O)Nc1ccc(C#N)cc1,-30.2*,.,.,.,.,.
COc1ccc(C=NNc2ccc(S(=O)(=O)Nc3ccccc3C(=O)O)cc2[N+](=O)[O-])c(OC)c1,-70.6*,?,1.0%,2.7%,50.1µM*,-5.4%
COC1=C(c2ccccc2)C(=O)c2ccccc2C1=O,20.5,14.1µM*,9.3%,-0.8%,23.0%,-3.9%
CCOc1ccc(-c2c(C)nn3c(C)c(C(=O)NCCc4ccc(C)cc4)cnc23)cc1OCC,2.4,-23.3%,.,.,.,.
CCc1sc(C(=O)Nc2ccccc2C)cc1C,0.7,.,.,.,.,.
CCn1c(SCC(=O)N2CCC(C)CC2)nc2c(c1=O)SCC2,-2.9,-20.7%,-0.7%,8.1%,-25.8%,1.3%
CCC1CCCCN1C(=O)Cn1c(-c2ccccc2)nc(C)cc1=O (stereo unspecified),-33.4*,.,.,.,.,.
O=C(NCCCc1ccncc1)C1CCC(=O)N(CCc2cccc(F)c2)C1 (stereo unspecified),-4.5,-22.9%,10.7%,-2.4%,12.8%,5.1%
Oc1ccc(NCc2ccc(OCc3ccccc3Cl)cc2)cc1,16.8,31.6µM*,.,.,.,.
CCOC(=O)CC(=O)CSc1nc2ccc(C)cc2cc1C#N,1.3,28.2µM*,100µM*,?,10.2%,35.7%
O=C(O)c1cccc2cccc(-c3c4ccc(=O)c(O)c-4oc4c(O)c(O)ccc34)c12,9.3,?,-3.6%,12.5%,31.6µM*,-27.9%
CN=c1nc(-c2ccccc2)n(-c2ccccc2)s1,-7.6,-16.7%,2.7%,-2.8%,-3.7%,3.8%
Cc1ccc(OCc2nc(-c3ccc(C(=O)NCCc4ccc(Cl)cc4)cc3)oc2C)cc1,-9.4,-18.2%,.,.,.,.
Cc1ccc(S(=O)(=O)N(CC(=O)NC2CC3CCC2C3)c2ccccc2)cc1 (stereo unspecified),-42.6*,4.5%,8.3%,-6.0%,3.2%,-2.4%
CCN1C(=O)/C(=C/c2ccc(OCc3ccc(C(=O)O)cc3)c(Cl)c2)NC1=S,-5.7,-27.1%,10.8%,4.1%,89.1µM*,26.2%
Brc1ccc(-c2csc(-c3c[nH]c4ccccc34)n2)cc1,-8.4,-26.3%,39.8µM*,16.2%,-5.3%,-4.2%
CCC(=O)N1CCc2cc(OC)c(OC)cc2C1COc1ccccc1OC (stereo unspecified),-1.0,1.7%,-0.9%,10.4%,15.7%,44.7µM*
COc1ccc(C(=O)Nc2cnc3ccccc3c2)cc1OC,0.3,.,.,.,.,.
CCOc1ccc(NC(=S)Nc2ccc3nsnc3c2)cc1,15.6,28.2µM*,11.9%,9.2%,-7.9%,3.0%
COc1ccc(NC(=S)Nc2ccc3nc(C)c(C)nc3c2)cc1,5.0,-20.1%,5.3%,6.6%,-2.2%,13.4%
c1ccc(CNc2ncnc3nc(N4CCOCC4)[nH]c23)cc1,0.4,.,.,.,.,.
